Data from ChEMBL document CHEMBL3988442, “University of Dundee, Small-Polar-MMV Screening Library” (2021).

Experiments:
[1] = target: T1, Aspartate--tRNA(Asp/Asn) ligase (Mycobacterium tuberculosis (strain ATCC 25618 / H37Rv)) (UniProt P9WFW3); assay: Assay for Asp RNA synthetase-1 from Mycobacterium tuberculosis; type: functional; parameters: scale not given: direction of the effect not stated beside the values; conditions: 30 µM; further: in the data most compounds retested in dose-response had high values
T1 sequence (whole entry): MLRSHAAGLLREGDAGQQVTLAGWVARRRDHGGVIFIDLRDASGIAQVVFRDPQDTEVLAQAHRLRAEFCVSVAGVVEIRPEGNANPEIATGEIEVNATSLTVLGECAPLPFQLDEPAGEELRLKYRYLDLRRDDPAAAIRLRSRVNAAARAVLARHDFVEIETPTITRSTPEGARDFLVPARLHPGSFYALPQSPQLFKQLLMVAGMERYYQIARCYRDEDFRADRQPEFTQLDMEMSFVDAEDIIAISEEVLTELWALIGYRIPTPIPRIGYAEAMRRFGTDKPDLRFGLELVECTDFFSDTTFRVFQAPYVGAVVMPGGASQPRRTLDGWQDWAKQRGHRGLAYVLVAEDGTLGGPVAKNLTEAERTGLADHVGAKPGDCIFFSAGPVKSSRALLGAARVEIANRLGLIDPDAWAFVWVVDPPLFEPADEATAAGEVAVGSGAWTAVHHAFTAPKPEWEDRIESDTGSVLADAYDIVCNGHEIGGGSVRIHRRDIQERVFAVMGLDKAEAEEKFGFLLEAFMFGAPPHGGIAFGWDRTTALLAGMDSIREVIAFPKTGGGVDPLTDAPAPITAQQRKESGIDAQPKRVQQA

[2] = target: Shiga toxin 2 (Escherichia coli O157:H7) (UniProt P09385+P09386); assay: E. coli 0.157:H7 Shiga Toxin SOP - stx2 screening assay; type: functional; parameters: scale not given: direction of the effect not stated beside the values; conditions: 30 µM

Structure (SMILES)	Percent Effect [1] [%]	Percent Effect [2] [%]
CCn1c(C)nnc1CN(C)C1CCN(CCCOC)C1 (centres undefined)	1.79	7.8
Cc1ccc(N2CCCN(C(=O)C3(C#N)CCCCC3)CC2)nn1	-0.989	4.54
Cn1cc(CN2CCC3(CC2)CC(c2ccncc2)C(=O)N3)cn1 (centres undefined)	12.5	-4.24
CCn1cc(NC(=O)NCC(c2cccs2)N(C)C)cn1 (centres undefined)	-1.06	24.9
Cn1nc(CNC(=O)c2ccc(Cl)cc2)c2c1CCOC2	2.4	-5.64
CCOCC1CN(C(=O)c2ccncc2)Cc2nn(C)cc21 (centres undefined)	4.25	-22.5
Cc1cc(CNC2CCCN(c3cccnn3)C2)no1 (centres undefined)	6.9	-69.6
CCN1CC(C(=O)N2CCC(Oc3ccccc3C)CC2)CC1=O (centres undefined)	-1.25	-32.1
O=C(Nc1cc(F)ccc1OCC1CCCO1)c1ccccn1 (centres undefined)	2.54	37.1
CCC(O)CN1CCN(C(=O)c2cccn2Cc2cccs2)CC1 (centres undefined)	0.685	9.26
Cc1ncnc2c1CCN(c1cc(C(F)(F)F)ncn1)CC2	3.84	6.49
O=C(c1cccc2c1OCCO2)N1CCCC(n2ccnc2)C1 (centres undefined)	-1.01	21.1
O=C(NCc1ccccn1)Nc1cc(C(F)(F)F)c[nH]c1=O	1.37	-24.9
Cc1cc(C2CCCN(CCCNS(C)(=O)=O)C2)n[nH]1 (centres undefined)	-3.97	8.81
O=S(=O)(C1CC1)N1CCC2(COCc3cnc(N4CCOCC4)nc32)C1 (centres undefined)	-2.06	-56.7
FC1(F)CCN(Cc2ccccn2)CC12CCN(c1cccnc1)C2 (centres undefined)	1.08	-6.96
COc1ccccc1CC1CCCN(CC(=O)N2CCOCC2)C1 (centres undefined)	-1.41	16.7
CCNC(=O)N(C)Cc1ccc(SC)c(OC)c1	4.58	0.0534
CCOc1ccc(Cl)c(C(=O)N2CCN(C(=O)c3ccoc3C)CC2)n1	-4.19	-1.17
O=C(NCc1nncn1-c1ccccc1)C1CC(=O)N(CC2CC2)C1 (centres undefined)	-2.56	23.5
O=C(c1cnc(-c2cccs2)s1)N1CCCN2CCCC2C1 (centres undefined)	8.86	1.08
Cc1cc(CC(=O)NCc2ccnc(OCC(F)(F)F)c2)no1	-6.06	21
Cn1ccnc1CN1CCN(CC(O)c2ccc(F)c(F)c2)CC1 (centres undefined)	1.33	-1.4
Cc1cnn(CCNCc2nc(Cc3ccccc3)no2)c1	-1.23	25
O=C1C(NS(=O)(=O)c2cc(F)cc(F)c2)CCN1Cc1ccccc1 (centres undefined)	-5.71	3.9
Cc1[nH]ncc1C(=O)N1CCCC(c2cc(C(F)(F)F)[nH]n2)C1 (centres undefined)	0.845	24.8

Structure (SMILES)	Percent Effect [1] [%]	Percent Effect [2] [%]
Cc1nccc(-c2cccc(NCC(=O)N3CCCCCCC3)c2)n1	1.07	18.8
Cc1ccc(C(=O)N2CCSCC2)cc1NC(=O)NCCO	0.137	5.64
Cc1ccc(C)c(NC(=O)N(C)Cc2cnn(C)c2)c1	-1.13	19.8
CC(NC(=O)c1cccs1)C(=O)NCc1ccccc1CN1CCCC1 (centres undefined)	-4.19	-31.6
O=C(NCc1ccco1)[C@H]1C[C@H]2OCC[C@H]2N(C(=O)c2ccco2)C1	3.58	6.55
CSc1nccn1-c1cccc(C(=O)NCCCN2CCOCC2)c1	-1.07	27.6
Cc1nc(NC2CCCC2)cc(C2CCN2C(=O)c2cccnc2)n1 (centres undefined)	2.75	2.33
CN(C)C(=O)c1cnc2n1CCN(Cc1ccccc1)C2	0.632	-28
Cc1oncc1C(=O)NCc1cc(=O)n2c(n1)CN(C)CCC2	16	-2
COc1ccc(CN2CCn3cc(CN4CCCCC4)nc3C2)cc1	4.3	-5.01
O=C1NCC2(CCCN(Cc3ccccc3F)C2)Oc2ccccc21 (centres undefined)	-5.17	-17.2
CN1CC(=O)N(c2cnn(C)c2)CC12CCN(Cc1nccn1C)C2 (centres undefined)	-3.88	-23.4
COc1ccnc(N2CCN(CC(=O)N3CCOCC3)CC2)n1	-1.91	26.3
Cc1n[nH]c(C)c1NC(=O)CN1CCCC(CNC(=O)C(C)(C)C)C1 (centres undefined)	-4.35	19.6
COc1ccc(C(=O)N(C)Cc2cccc(C#N)c2)c(OC)c1OC	-1.51	30.3
Cc1cc(C)n(C2CCCN(C(=O)c3ccc(F)cc3F)C2)n1 (centres undefined)	7.84	-0.315
Cc1noc(C)c1CN1CC2(CCN(C(=O)c3c[nH]cn3)C2)CC1=O (centres undefined)	0.582	-14.1
CC(=O)N1CCn2c(COCc3csc(C)n3)cnc2C1C (centres undefined)	-3.29	-18.6
O=C(c1ccc(-n2ccnc2)nc1)N1CCCC(n2cccn2)C1 (centres undefined)	-4.43	28.7
Cc1ncc2c(n1)CCCC2NC(=O)c1ccncc1 (centres undefined)	2.71	-63.8
CN(C)c1cc2c(nn1)CCN(C(=O)C1Cc3ccccc3S1)C2 (centres undefined)	1.89	-20.9
CN(C)C(=O)N1C[C@H](Oc2ccccn2)[C@H]2OCCC[C@H]21	2.67	-3.38
CC(NC(=O)CCCOc1ccccc1)c1nnc2n1CCCCC2 (centres undefined)	4.5	19.8
Cn1cc(CN2CCCN(C(=O)c3cc(Cl)cn3C)CC2)cn1	-4.75	22.7
CCn1cc2c(n1)CN(Cc1ccoc1)CC2COCC1CC1 (centres undefined)	-4.69	13.8
Cc1cc(C)c(CNC(=O)N2CCCC2c2ccccc2)c(=O)[nH]1 (centres undefined)	-3.97	-21.1

Structure (SMILES)	Percent Effect [1] [%]	Percent Effect [2] [%]
Cc1ccc(C(=O)N2CCn3cc(CN(C)Cc4ccco4)nc3C2)o1	-0.889	-35.1
Cc1cnn(CC2CCCN2C(=O)c2ccc(OC(C)C)nc2)c1 (centres undefined)	-4.48	-35
O=C(CC1CC1)NCc1cn2c(n1)CN(C(=O)c1cccnc1)CC2	3.04	-29.1
COCC1COCCC12CCN(C(=O)CCc1ccccc1)CC2 (centres undefined)	3.96	-14.9
Cn1cc(-c2csc(N3CCN(C(=O)OC(C)(C)C)CC3)n2)cn1	0.501	-1.73
Cc1n[nH]c(C)c1NC(=O)CN1CCc2c(nc(C3CC3)n2C)C1	4.55	-6.27
O=C(NCCN1CCCCC1)c1ccoc1	2.52	-21.3
CC(NC(=O)N1CCN(c2ccccc2)CC1)c1nncn1C (centres undefined)	1.07	-28.9
Cn1cc(C2CCCN2C(=O)CCCOCc2ccccc2)cn1 (centres undefined)	-6.77	-16.1
O=C(c1cc(Cl)c2c(c1)OCO2)N1CCCC(n2ccnc2)C1 (centres undefined)	-1.93	4.72
NC(=O)C1CCN(c2nc3nccc(-c4ccccc4)c3c(=O)[nH]2)CC1	-4.72	-30.6
Cc1ccc(Nc2nccc(C3CN(CC(N)=O)C3)n2)nc1	-1.29	-33.3
CCn1cc(C(=O)NC2CCN(S(C)(=O)=O)CC2)c2ccccc21	-0.607	-0.257
COCCN(Cc1ccc(F)cc1Cl)C(=O)c1cccc[n+]1[O-]	-4.34	0.846
CCN1CCn2c(C)cnc2C12CCN(C(=O)CC(C)C)CC2	1.31	-0.923
Cc1nc(CN2CCN(Cc3nccn3C)CC2)no1	-3.87	6.4
COCC(=O)N1CCN(Cc2coc(-c3cccc(F)c3)n2)CC1	-1.18	16.9
COc1cc(NC(=O)c2ccccc2F)c(C(=O)N(C)C)cc1OC	8.8	-68.8
O=C(Cn1cc(-c2ccccc2)ncc1=O)Nc1ccncc1	1.91	-0.041
N#Cc1ccccc1CN1C[C@@H]2CC[C@H](C1)N(Cc1cscn1)C2=O	-3.02	3.66
O=C(CCc1ccc(Br)cc1F)NS(=O)(=O)c1ccc2c(c1)OCCO2	7.79	13.8
CC(=O)N1CC(=O)N(c2cnn(C)c2)CC12CCN(Cc1ccsc1)C2 (centres undefined)	4.83	-25.5
CC(C)n1c(C2CCCN(CCS(C)(=O)=O)C2)nc2ccccc21 (centres undefined)	0.943	17.6
CCCOCC(=O)NC1CCc2nc(C)cn2C1 (centres undefined)	1.62	7.61
CN(C)CC1(O)CCN(S(=O)(=O)c2ccc(F)c(F)c2)C1 (centres undefined)	-2.99	4.61
Cc1ccc(C(=O)N2CCC3(CC2)CC(N2CCOCC2)C3)cc1	-1.52	3.95

Structure (SMILES)	Percent Effect [1] [%]	Percent Effect [2] [%]
CC(C)(O)CN1CCN(C(=O)c2cccnc2O)CC1	-6.95	9.08
COC(=O)C(NC(=O)c1ccco1)c1cc(F)ccc1F (centres undefined)	-3.92	7.37
CCN(C(=O)COC)C(c1cccnc1)c1ccc2c(c1)CCO2 (centres undefined)	2.07	-29.4
Cc1ccc(CNC(=O)Cn2ncc3c2c(C)nn3C)cc1	-3.46	-20.9
Cc1cc(CNc2cc(Cl)ccc2Cl)no1	-1.12	2.51
CC(Cn1cccn1)NC(=O)NCc1cccs1 (centres undefined)	-7.69	-7.84
CCN1CC(C(=O)N2CCC(Oc3ccccc3Cl)CC2)CC1=O (centres undefined)	2.64	-34.4
Cn1cc(C(=O)NC[C@@H]2OC[C@H]3CN(S(C)(=O)=O)CC[C@H]32)cn1	0.41	-26.8
CC1COCCN1Cc1nc(-c2cccs2)no1 (centres undefined)	14.7	20.8
c1cnc(N2CCC3(CCN(Cc4ccncc4)CC3)CC2)nc1	-2.46	1.18
O=C(CCNc1ncccn1)NCCOc1ccc2c(c1)CCC2	1.63	35.6
Cc1cc(CN2CCOC(CN(C)c3cccnn3)C2)no1 (centres undefined)	-2.36	18.5
CCc1ccc(O)c(C(=O)NC2CCN(S(=O)(=O)CC)CC2)c1	-3.5	-13.2
Cc1cnn(CC(C)NCc2ccc(OCc3ccncc3)cc2)c1 (centres undefined)	-0.0437	-25.9
Cc1ccc(C(=O)Nc2cc(C(C)C)n[nH]2)cn1	2.73	1.39
CC(=O)NCCNC(=O)c1sc(-c2ccc(C)cc2C)nc1C	3	2.48
CCn1cc(NC(=O)C2CCN(CC(=O)N3CCOCC3)CC2)cn1	-3.23	21.6
O=C(CC1CCCCC1)N1CCN(C(=O)NCc2ccccn2)CC1	2.1	20.8
Cc1ccc2cc(CNCCCO)c(=O)[nH]c2c1	-1.41	-9.65
Cc1cnn(C2CN(Cc3nc(C(C)(C)C)no3)C2)c1	-0.0303	-32.1
Cc1cc(C)n(CCC(=O)N2CCCC(n3cncn3)C2)n1 (centres undefined)	-6.22	0.596
c1cnn(CC2CCCN2c2ncnc3ccsc23)c1 (centres undefined)	3.64	16.1
c1cc(CN2Cc3nnn(CC4CC4)c3C(COCC3CC3)C2)co1 (centres undefined)	-1.45	-2.53
CC(C)c1n[nH]c(C2CN(C(=O)CCCn3cccn3)CCO2)n1 (centres undefined)	-2.62	-10.6
